Assay outcomes deposited in PubChem by National Center for Advancing Translational Sciences (NCATS).
Most compounds without a hit are left out; they make up all but 1% or so of the library.
GPT2 inh – blocks human glutamate pyruvate transaminase 2 | Potency, µM (doses to about 57.7 µM), most hits filed as inhibitors | AID 1671188 | 100,000 tested, 0.25% active | Recombinant GPT2, coupled pyruvate oxidase/HRP Amplex Red fluorescence; note: nearly all actives have a fitted effect of over 60% in size
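Inhibition is scored from Amplex Red fluorescence generated when pyruvate oxidase and HRP act on pyruvate released by GPT2. Reactions contain 10ng/uL enzyme, 250uM a-KG and 2mM L-alanine and run 30 min at room temperature.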
IP6K1 inhibitor – blocks human inositol hexakisphosphate kinase 1 | 140,000 tested, 0.81% active | activity change, % (series mostly up to about 58 µM) | IP6K1 kinase, ADP-Glo luminescence, 2 h; active compounds read low | AID 1645851; in the data active = activity change below about -25%
Target sequence (Q92551 whole entry, looked up): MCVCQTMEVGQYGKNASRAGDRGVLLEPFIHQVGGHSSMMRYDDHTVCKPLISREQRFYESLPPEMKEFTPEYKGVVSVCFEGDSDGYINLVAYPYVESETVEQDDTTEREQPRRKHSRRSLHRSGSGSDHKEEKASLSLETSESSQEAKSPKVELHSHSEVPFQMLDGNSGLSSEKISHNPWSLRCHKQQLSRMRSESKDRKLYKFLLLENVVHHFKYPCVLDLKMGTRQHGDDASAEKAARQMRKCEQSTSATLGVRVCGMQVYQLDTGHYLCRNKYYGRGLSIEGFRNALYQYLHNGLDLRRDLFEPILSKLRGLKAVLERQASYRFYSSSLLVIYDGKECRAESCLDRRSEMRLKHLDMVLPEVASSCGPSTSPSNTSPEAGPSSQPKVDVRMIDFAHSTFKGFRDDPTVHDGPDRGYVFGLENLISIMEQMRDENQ
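ADP-Glo luminescence measures ADP made by human IP6K1 during a 2 h RT reaction with ATP/IP6 (mix at 1.3 mM/130 uM); top library doses 57.5 and 19.1 uM final.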
SNCA expr inhib – reduces expression of the alpha-synuclein gene | HEK-293 SNCA-luciferase knock-in, luminescence, 24 h | Potency, µM (series often up to 57.2 µM), most hits filed as inhibitors | 140,000 tested, 0.17% active; note: nearly all actives have a fitted effect of over 45% in size
HEK293 viab – counter-screen for SNCA expression inhibitors: cell viability. HEK-293-SNCA-luc viability, GF-AFC fluorescence, 24 h. Potency, µM (highest dose often 57.1 µM), usual class: cytotoxic. 150,000 tested, 0.12% active. AID 1671193; note: nearly all actives have a fitted effect of over 30% in size
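HEK-293-SNCA-luc cells (1500/well) plated 24 h, then exposed 24 h to a dilution series; GF-AFC added 30 min at 37C, fluorescence 405/540 nm; normalised to medium-only and DMSO wells, Hill fit.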
IP6K1 conf – confirmation of human IP6K1 inhibitors. shares compounds with IP6K1 inhibitor. recombinant IP6K1 kinase, ADP-Glo luminescence, 2 h. Potency, µM (top dose mostly 49 µM), actives largely listed as inhibitors. 1,200 tested, 13% active; note: nearly all actives have a fitted effect of over 65% in size
Numbers stand for hits; i = inactive; ? = inconclusive; nt = no result shown; ! = a repeat was not active; [ ] = another dose, or the depositor's remark. Unless noted, calls come from the whole dose curve; as a rule, active = well fitted curve in the direction sought with a large enough effect; inconclusive = small, poorly fitted or top-dose-only effect, or another doubt; inactive = no such curve, though single readings can be large; an effect the other way counts as inactive or inconclusive.

SMILES | GPT2 inh | IP6K1 inhibitor | SNCA expr inhib | HEK293 viab | IP6K1 conf
CC(=O)NC(C)c1nc2ccccc2n1Cc1ccccc1Cl (stereo unspecified) | nt | -26.3 | i | i | i
O=S(=O)(c1ccccc1)c1nc(-c2cccs2)oc1N1CCCCC1 | nt | -36 | i | i | i
O=C(NCc1ccnc2[nH]ccc12)c1ccccc1 | i | i | i | i | nt
CCCCN(Cc1ccco1)C(=O)Cn1ncc2c([nH]c3ccccc32)c1=O | nt | i | i | i | nt
O=C1N(Cc2ccc(F)cc2)C[C@H]2CN(Cc3ccccn3)CCN12 | i | -32 | i | i | ?
Cc1cc(C)c(NC(=O)c2oc3c(c2C)-c2[nH]ncc2CC3)c(C)c1 | nt | i | i | i | nt
COc1ccc(N2CCN(C(=O)C3CCN(S(=O)(=O)c4cnc[nH]4)CC3)CC2)cc1 | nt | -29 | i | i | i
COc1cccc(CNC(=O)C23CCC=C2N(C2CCCC2)C(=O)CC3)c1OC (stereo unspecified) | i | i | i | i | nt
COc1ccc(CNC(=O)CCc2cn(Cc3cc(C)ccc3C)c3ccccc23)cc1OC | nt | i | ? | i | nt
O=C1c2cnc(-c3cccc(CO)c3)nc2OCCN1Cc1ccccc1 | i | i | i | i | nt
O=C(Cc1ccc(-c2ccccc2)cc1)NCCS(=O)(=O)N1CCN(c2ccccc2)CC1 | nt | i | i | i | nt
Cc1ccc(CN2CC(N(C3CCOCC3)S(C)(=O)=O)C2)cc1 | i | i | i | i | nt
Cc1ccc(CNC(=O)c2ccc3c(c2)NC(=O)C(CS(=O)(=O)Cc2cccc(F)c2)N3)cc1 (stereo unspecified) | nt | -35 | i | i | i
COc1ccc(-c2cc(-c3ccccc3)nc3c(C)noc23)cc1OC | i | i | i | i | nt
O=C1c2ccccc2C(=O)c2c1ccc(O)c2O | ? | -26.9 | i | i | 3.66µM
Cc1nnsc1C(=O)Oc1ccc(Cl)cc1 | nt | -26.1 | i | i | i
OC1(CN2CCCCC2)CCN(Cc2ccc(Cl)cc2)C1 (stereo unspecified) | i[11.5 µM] | i | i | i | nt
CNc1nccc(N2CCC(CC(=O)NCCCN3CCC(C)CC3)CC2)n1 | i | i | i | i | nt
CCc1cc(N2CCC(Oc3ccccc3OC)(C(=O)O)CC2)nc(C)n1 | i[11.5 µM] | -32.5 | i | i | i
CC1=C[C@@H](CO)[C@H](C(C)C)C[C@H]1Cc1nnc(-c2ccc(N(C)C)cc2)o1 | i | i | i | i | nt
CCN(CC)c1ccc(C(=C2C=CC(=[N+](CC)CC)C=C2)c2cc(S(=O)(=O)O)ccc2S(=O)(=O)[O-])cc1 | i | -50.6 | i | i | ?
COCC1CCN(c2ccc(-c3nc(-c4ccccc4C)no3)cn2)C1 (stereo unspecified) | i | i | i | i | nt
CCOc1ccc(CNC(=O)C2CCN(S(=O)(=O)c3cn(C)cn3)CC2)cc1 | nt | -26 | i | i | i
COc1ccccc1N1CCN(C2CCCN(Cc3cccc(C)n3)C2)CC1 (stereo unspecified) | i | i | i | i | nt
CCOc1ccc(-n2cc(-c3ccccc3)c3c(NC4CCCCC4)ncnc32)cc1 | nt | i | i | i | nt
SMILES | GPT2 inh | IP6K1 inhibitor | SNCA expr inhib | HEK293 viab | IP6K1 conf
COC(=O)c1c(SC)nc2ccccc2c1OCc1cc(C)ccc1C | nt | i | ? | i | nt
CCN(CC)C(=S)SSC(=S)N(CC)CC | 11µM! | -56! | ? | ? | 8.9µM
CCc1nn(CC(=O)N2CCN(c3cccc(C)c3C)CC2)c(=O)c2cc3sccc3n12 | nt | -28.9 | i | i | i
Cn1ncc2c(C(=O)Nc3cccc(C(F)(F)F)c3)cc(-c3ccccc3F)nc21 | nt | i | nt | nt | nt
O=C(c1cc(O)c(O)c(O)c1)c1ccc(O)c(O)c1O | ? | -66.7 | i | i | i
CC(=O)Nc1ccc(-n2c(CCC(=O)O)ccc2-c2ccc(Br)cc2)cc1 | nt | -41 | i | i | i
CC(C)Nc1ccc2nnc(-c3ccc(F)cn3)n2n1 | i | -26 | i | i | i
COc1ccccc1-c1ccc(C(=O)N2CCC(NC(=O)c3ccc(C)cc3)CC2)cc1 | i | i | i | i[12.5 µM] | nt
Cc1ccc(Cn2c(Cc3ccccc3)nc3ccccc32)cc1 | nt | -27.0 | i | i | i
CCCCOc1ccc(C(=O)CCN2CCCCC2)cc1 | i | i | i | i | nt
Cc1ccc(-c2nc(S(=O)(=O)c3ccc(C)cc3)c(N3CCCCC3)o2)cc1 | nt | -29 | i | i | ?
O=S(=O)(c1ccc(-c2cc(C(F)(F)F)on2)s1)N1CCN(c2cccc(Cl)c2)CC1 | nt | -33 | i | i | i
COc1ccc(CN2CCNc3cnc(OCc4cccnc4)cc3C2)cc1O | i | -29 | i | i | i
O=[S+]([O-])(NC1CN(c2ccnc3ccnn23)C1)c1ccccc1 | i | i | i | i | nt
Cc1ccc(CNc2oc(-c3ccc(COc4ccc(Cl)cc4)o3)nc2C#N)cc1 | nt | -29.9 | i | i | i
CCN(CC)CCCNC(=O)c1ccc2c(c1)NC(=O)C(CS(=O)(=O)Cc1ccc(F)cc1Cl)N2 (stereo unspecified) | nt | i | i | i | nt
COCc1cc(C)nc2sc3c(c12)NC(c1ccc(O)c(OC)c1)N(c1ccccc1)C3=O (stereo unspecified) | nt | i | i | ? | nt
O=C(O)c1ccc(-c2ncc3cnc(-c4cccc(F)c4)cn23)cc1 | i | -30 | i | i | ?
COc1ccccc1-c1cccc(CN2CCCC(C(=O)NC3CCCC3)C2)c1 (stereo unspecified) | ? | i | ? | i | nt
Cc1ccc(NC(=O)CCC[C@H]2NC[C@@H]3C[C@H]2CN(Cc2ccccc2)C3)cc1 | i | i | i | i | nt
CCn1c(CO)nnc1C1CC(NC(=O)c2cccc3c2OCCO3)C1 (stereo unspecified) | i[11.5 µM] | -25 | i | i | i
Cc1cc(C)c2oc(C(=O)Nc3ccc(S(=O)(=O)N4CCCCC4)cc3)cc(=O)c2c1 | nt | -26 | ? | i | i
O=C(N1CCOCC1)N1CCN(c2ccc3nnc(C4CC4)n3n2)CC1 | nt | i | nt | nt | nt
COc1ccccc1N1CCN(CCC(=O)N(C)Cc2ccccc2)CC1=O | i | i | i | i | nt
COc1ccc(C(C)NC(=O)CN(c2cc(OC)ccc2OC)S(=O)(=O)c2ccccc2)cc1 (stereo unspecified) | nt | i | i | i | nt
SMILES | GPT2 inh | IP6K1 inhibitor | SNCA expr inhib | HEK293 viab | IP6K1 conf
O=C(O)c1cccc(-c2n[nH]c3c2CC(=O)N(CCOc2ccccc2)C3)c1 | i | i | i | i | nt
O=C(c1ccccc1F)N1CCCN(c2ccc3nnc(C4CC4)n3n2)CC1 | nt | i | nt | nt | nt
CC(C)c1ccc(Nc2c(-c3ccsc3)nc3ccc(Cl)cn23)cc1 | nt | -31.0 | i | i | i
Cc1ccc(C(=O)NC2CCCN(c3cc(-c4ccc(F)cc4)[nH]n3)C2)cn1 (stereo unspecified) | ? | i | i | i | nt
Cc1noc(-c2ccc(N3CCC(C)CC3)c([N+](=O)[O-])c2)n1 | nt | -36.3 | i | i | ?
C=CCOc1c(OC)ccc2c1CN(Cc1ccccc1)C(=O)CCN2CC(O)COC(C)(C)C (stereo unspecified) | nt | i | nt | nt | nt
CN(C)[S+](=O)([O-])c1ccc2c(c1)OCCN(Cc1ccc(C(F)(F)F)cc1)C2 | i | i | i | i | nt
COc1ccccc1C(=O)N1CCN(Cc2ccccc2-c2ccc(C)c(Cl)c2)CC1 | i | i | i | i[12.5 µM] | nt
